Records with an inconclusive call do not appear. Calls of active or inactive are those of the source. The calls were made as follows: active = hit-call score of the fitted dose curve at least 0.9, where 1 is the maximum; inconclusive = response in the unintended direction; inactive = score below 0.9.
Read-out: ABC Transporter (ABCB1), ABCB1 (gene 5243)
Experiment: CLD_ABCB1_24hr: CellzDirect (CLD) Gene Expression Assay for ABC Transporter (ABCB1) at 24 hours (AID 2283684);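 as to AC50: potency for increase in ABCB1 mRNA relative to DMSO vehicle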
Procedure: CLD_24hr is a cell-based, multiplexed-readout assay that uses hepatocyte, a human liver primary cell, with measurements taken at 24 hours after chemical dosing in a 96-well plate.CLD_ABCB1_24hr is one of 16 assay component(s) measured or calculated from the CLD_24hr assay. It is designed to make measurements of mRNA induction, a form of inducible reporter, as detected with chemiluminescence signals by Quantitative Nuclease Protection Assay (qNPA) technology.Data from the assay component CLD_ABCB1_24hr was analyzed at the endpoint, CLD_ABCB1_24hr, in the positive analysis fitting direction relative to DMSO as the negative control and baseline of activity. Using a type of inducible reporter, gain-of-signal activity can be used to understand changes in the reporter gene as they relate to the gene ABCB1. Furthermore, this assay endpoint can be referred to as a primary readout. To generalize the intended target to other relatable targets, this assay endpoint is annotated to the transporter intended target family, where subfamily is ABC transporter.
Human hepatocyte cultures were treated daily for two consecutive days with fresh dosing solutions containing appropriate concentrations of the 320 ToxCast chemicals (chemical identities were blinded to CellzDirect and other ToxCast collaborators), vehicle control (0.2% DMSO), and positive control inducers as summarized in Table 1. Due to the large number of treatment groups and chemicals examined, the ToxCast chemicals were divided into two groups (spanning two independent cultures of hepatocytes from separate donor preparations (Hu778: ToxCast plates 1 and 2; Hu776: ToxCast plates 3 and 4). Each preparation of human hepatocyte cultures was treated with respective vehicle control, medium only control, set of six positive controls/reference chemicals for the five hepatic receptor pathways, and a subset of eight of the ToxCast chemicals (indoxacarb, pyrithiobac-sodium, norflurazon, cyhalofop-butyl, methomyl, thiram, acetochlor, and propiconazole). These replicate data, coupled with internal replicates designed within the blinded ToxCast chemical library, provided additional data to evaluate interindividual differences between hepatocyte preparations and their potential impact on chemical profiles.Cell morphology and integrity were evaluated using phase-contrast microscopy as an indicator of hepatocyte cell health (Tyson & Green, 1987). Cultures for each treatment group (i.e., media, vehicle [0.2% DMSO], positive control inducers [multiple concentrations], and the ToxCast chemicals [multiple concentrations]) were observed and cell morphology was assessed relative to vehicle control cultures at each harvest time point (0, 6, 24, or 48 h). […] Images were evaluated at the conclusion of the study to assess changes in cell integrity and account for the effects of chemical exposure on uncharacteristic changes in concentration-dependent gene expression profiles. The results from these determinations of apparent cytotoxicity were annotated (yes/no) alongside the corresponding qNPA data for reference.At the conclusion of each treatment period, hepatocyte cultures (96-well) were washed with 1 volume of HBSS, lysed by addition of 25 ul ArrayPlate lysis buffer (HTG, Tucson, AZ), and 70 ul/well of Denaturation Oil, denatured by incubation at 95C for 10 min, and frozen at approximately -70C until analysis by nuclease protection assay (qNPA) (Roberts et al., 2007). For qNPA analysis, cell lysates were thawed at 50C for approximately 30 min, qNPA probes were added, and samples were incubated at 95C for 10 min to begin the detection process by denaturing the target RNA, dissociating the duplexes and secondary structure hybridization. At the conclusion of the hybridization period, S1 nuclease reagent was added to each sample to digest all nonprotected nucleotides at 50C for 60-90 min. […]

SMILES | outcome | AC50
COC(=O)c1cccc(C)c1S(=O)(=O)NC(=O)Nc1nc(OCC(F)(F)F)nc(N(C)C)n1 | inactive | –
CCOC(=O)C(C)Oc1ccc(Oc2nc3ccc(Cl)cc3o2)cc1 (stereo not given) | inactive | –
CCCOC(=O)c1ccc(C(=O)OCCC)nc1 | inactive | –
CCCCCOC(=O)COc1cc(N2C(=O)C3=C(CCCC3)C2=O)c(F)cc1Cl | inactive | –
COC(=O)CSc1cc(N=c2sc(=O)n3n2CCCC3)c(F)cc1Cl | inactive | –
CC1(C)C(C=C(Cl)Cl)C1C(=O)OCc1cccc(Oc2ccccc2)c1 (stereo not given) | inactive | –
CCCCC(CC)COC(=O)c1ccccc1C(=O)O (stereo not given) | inactive | –
CC(C)(c1ccc(O)cc1)c1ccc(O)cc1 | inactive | –
Cc1nn(C)c(Oc2ccccc2)c1C=NOCc1ccc(C(=O)OC(C)(C)C)cc1 | inactive | –
C#CCOC(=O)[C@@H](C)Oc1ccc(Oc2ncc(Cl)cc2F)cc1 | inactive | –
COC(=O)c1ccc(I)cc1S(=O)(=O)NC(=O)Nc1nc(C)nc(OC)n1 | – | 20 µM (active)
S=C([S-])NCCNC(=S)[S-].[Mn+2] | inactive | –
COC(=O)c1ccccc1S(=O)(=O)NC(=O)Nc1nc(OC(F)F)cc(OC(F)F)n1 | inactive | –
CCCN(CCC)C(=O)SCC | inactive | –
CCCCOC(=O)[C@@H](C)Oc1ccc(Oc2ccc(C(F)(F)F)cn2)cc1 | inactive | –
CSC(=O)c1cccc2nnsc12 | inactive | –
CCCCC(CC)CN1C(=O)C2C3C=CC(C3)C2C1=O (stereo not given) | inactive | –
N#CSCSc1nc2ccccc2s1 | inactive | –
CCCN(CCC)c1c([N+](=O)[O-])cc(C(F)(F)F)c(N)c1[N+](=O)[O-] | inactive | –
COC(=O)c1ccc(CNS(C)(=O)=O)cc1S(=O)(=O)NC(=O)Nc1nc(OC)cc(OC)n1 | inactive | –

SMILES | outcome | AC50
CCCCOCCOCCOCc1cc2c(cc1CCC)OCO2 | inactive | –
CCOC(=O)C(C)Oc1ccc(Oc2cnc3cc(Cl)ccc3n2)cc1 (stereo not given) | inactive | –
CCC(O)=C1C(=O)CC(C(=O)O)CC1=O (stereo not given) | inactive | –
S=C(S)NCCNC(=S)S.[Mn+2].[S-]C([S-])=NCCN=C([S-])[S-].[Zn+2] | – | 1.5 µM (active)
CCOC(=O)COc1cc(-n2ncc(C(F)(F)F)c(C)c2=O)c(F)cc1Cl | inactive | –
COCCO | inactive | –
CCN(CC)C(=O)c1cccc(C)c1 | inactive | –
CCSC(=O)N(CC(C)C)CC(C)C | inactive | –
CC(C)(C)[C@@H](O)[C@@H](Cc1ccc(Cl)cc1)n1cncn1 | – | 9.46 µM (active)
CCC(C)OC(=O)N1CCCCC1CCO (stereo not given) | inactive | –
C=CCOC(Cn1ccnc1)c1ccc(Cl)cc1Cl (stereo not given) | inactive | –
COc1nc(C)nc(NC(=O)NS(=O)(=O)c2ccccc2OCCCl)n1 | inactive | –
CCCOC(=O)NCCCN(C)C | inactive | –
CCOC(=O)NCCOc1ccc(Oc2ccccc2)cc1 | inactive | –
Oc1ccc(C(c2ccc(O)cc2)C(Cl)(Cl)Cl)cc1 | inactive | –
OB(O)O | inactive | –
O=C(Nc1ccc([N+](=O)[O-])cc1Cl)c1cc(Cl)ccc1O | inactive | –
CCNc1nc(N)nc(Cl)n1 | inactive | –
COC(=O)c1c(Cl)nn(C)c1S(=O)(=O)NC(=O)Nc1nc(OC)cc(OC)n1 | inactive | –
COC(=O)c1ccccc1C(=O)O | inactive | –

Source: PubChem BioAssay (EPA / NIEHS)
